# Inconclusive results are not listed. A call without a number means that no potency is given here. Calls of active or inactive are those of the source. The call rests on the fitted dose curve; in most records, active means well fitted inhibition curve with a large enough effect; inconclusive means small, poorly fitted or top-dose-only effect; inactive means flat fitted curve, though single readings scatter. Where a SMILES comes first, the peptide text is derived from it. Bridges are numbered along the chain shown (N, C = ends). [ ]: non-standard residue; d: D form. The star is where a group is joined. X1 = CCC(C)C(N)C1=NC(C(=O)*)CS1; dOrn = NCCC[C@@H](N)C(=O)O
# Target: Calcium and integrin-binding protein 1 (Homo sapiens) (UniProt Q99828)
# Test: Primary qHTS for Identification of Calcium Integrin Binding Protein 1 (CIB1) Competitor (AID 1508620);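 further: GST tagged CIB1 binding a fluorescein labelled alphaIIb integrin peptide tracer; top concentration of the series differs between compounds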
# Details: CIB1-GST / FITC-alphaIIb peptide fluorescence polarization; series mostly up to 57.7 µM
# In short: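 CIB1-GST (1 uM final) and compound incubated 15 min at room temperature before adding FITC-alphaIIb peptide tracer (100 nM final). Competition for binding read by fluorescence polarization (ex 480, em 540) after another 15 min at room temperature.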
# Chain of Calcium and integrin-binding protein 1 (Homo sapiens) (Q99828 whole entry, looked up): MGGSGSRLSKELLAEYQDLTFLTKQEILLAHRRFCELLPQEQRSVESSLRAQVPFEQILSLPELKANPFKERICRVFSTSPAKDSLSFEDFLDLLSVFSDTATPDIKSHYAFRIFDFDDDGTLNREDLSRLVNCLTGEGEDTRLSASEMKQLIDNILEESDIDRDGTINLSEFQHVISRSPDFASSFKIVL
row,Structure (SMILES),Potency
1,CCC(C)C(N)C1=NC(C(=O)N[C@@H](CC(C)C)C(=O)N[C@H](CCC(=O)O)C(=O)N[C@H](C(=O)N[C@H]2CCCCNC(=O)[C@H](CC(N)=O)NC(=O)[C@@H](CC(=O)O)NC(=O)[C@H](Cc3cnc[nH]3)NC(=O)[C@@H](Cc3ccccc3)NC(=O)[C@H]([C@@H](C)CC)NC(=O)[C@@H](CCCN)NC2=O)[C@@H](C)CC)CS1 (stereo partly specified) (X1-L[dE]IK[dOrn]I[dF]H[dD]N; lactam 4-C),inactive
2,O=C1Nc2ccc(O)cc2O[C@H]1O[C@@H]1O[C@H](CO)[C@@H](O)[C@H](O)[C@H]1O,inactive
3,COC(=O)C[C@@H]1C(C(=O)O)=CO[C@@H](O[C@@H]2O[C@H](CO)[C@@H](O)[C@H](O)[C@H]2O)/C1=C\COC(=O)/C=C\c1ccccc1,inactive
4,C=CCc1ccc(O[C@@H]2O[C@H](CO[C@@H]3O[C@@H](C)[C@H](O)[C@@H](O)[C@H]3O)[C@@H](O)[C@H](O)[C@H]2O)cc1,inactive
5,COC(=O)C1=CO[C@@H](O[C@@H]2O[C@H](COC(=O)/C=C/c3cc(OC)c(O)c(OC)c3)[C@@H](O)[C@H](O)[C@H]2O)[C@@H]2C(CO)=CC[C@H]12,inactive
6,COc1ccc(C[C@H](N)C(=O)N[C@H]2[C@@H](O)[C@H](n3cnc4c(N(C)C)ncnc43)O[C@@H]2CO)cc1,inactive
7,CC(C)(O)C1CC=C(C(=O)OCC2OC(Oc3c(O)cc(C(=O)O)cc3O)C(O)C(O)C2O)CC1 (stereo unspecified),inactive
8,C=CC1(C)CC(O)C2(CCC3C(C)(C(=O)O)CCCC3(C)C2=O)C1 (stereo unspecified),inactive
9,C[C@@H]1CC[C@]2(C)C(C[C@@H](O)[C@H](O)[C@]23CO3)[C@@]1(C)CCc1ccoc1 (stereo partly specified),inactive
10,O=C(O)C[C@H]1CCC(=O)[C@@H]1C/C=C\CCOC1OC(CO)C(O)C(O)C1O (stereo partly specified),inactive
11,C[C@]12CC[C@@H]3c4ccc(O[C@@H]5O[C@H](C(=O)O)[C@@H](O)[C@H](O)[C@H]5O)cc4CC[C@H]3[C@@H]1CCC2=O,inactive
12,CC(C)CC(=O)n1cc(C(N)=O)c(=O)cc1C(O)c1ccccc1 (stereo unspecified),inactive
13,CC1OC(OC2C(O)C(C(=O)O)OC(OC3CCC4(C)C(CCC5(C)C4C=CC4=C6CC(C)(C)CC(O)C6(C)CCC45C)C3(C)C)C2OC2OCC(O)C(O)C2O)C(O)C(O)C1O (stereo unspecified),inactive
14,CC1(C)CC[C@]2(C(=O)O[C@@H]3O[C@H](CO)[C@@H](O)[C@H](O)[C@H]3O)CC[C@]3(C)C(=CCC4[C@@]5(C)C[C@@H](O)[C@H](O)C(CO)(CO)C5CC[C@]43C)C2[C@@H]1O (stereo partly specified),inactive
15,Nc1ccn([C@@H]2C(F)=C(CO)[C@@H](O)[C@H]2O)c(=O)n1,inactive
16,C=C1CCC(OC(C)=O)C2(C)CC3(O)OC(=O)C(C)=C3CC12 (stereo unspecified),inactive
